In article PMC5540273 (PLoS ONE, 2017):

Tests used:
Conditions in all cases: concentration: 1 μM, replicates: in singlicate; n = 1
ERK5 = tested on: T1, ERK5
T1 construct: gene MAPK7

ERK8 = tested on: T2, ERK8
T2 construct: gene MAPK15

ERN1 = tested on: ERN1
FAK = tested on: T3, FAK
T3 construct: gene PTK2

FER = tested on: FER
FES = tested on: FES
FGFR1 = tested on: FGFR1
FGFR2 = tested on: FGFR2
FGFR3 = tested on: FGFR3
FGFR4 = tested on: FGFR4
FGR = tested on: FGR
FLT1 = tested on: FLT1
FLT3-autoinhibited = tested on: FLT3-autoinhibited
FLT3 = tested on: FLT3
FLT4 = tested on: FLT4
FRK = tested on: FRK
FYN = tested on: FYN
GAK = tested on: GAK
GCN2(Kin.Dom.2,S808G) = tested on: T4, GCN2(Kin.Dom.2,S808G)
T4 construct: gene EIF2AK4

GRK1 = tested on: GRK1
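Further: KINOMEscan kinase panel screen.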

Structure (SMILES)	%Inh (ERK5)	%Inh (ERK8)	%Inh (ERN1)	%Inh (FAK)	%Inh (FER)	%Inh (FES)	%Inh (FGFR1)	%Inh (FGFR2)	%Inh (FGFR3)	%Inh (FGFR4)	%Inh (FGR)	%Inh (FLT1)	%Inh (FLT3-autoinhibited)	%Inh (FLT3)	%Inh (FLT4)	%Inh (FRK)	%Inh (FYN)	%Inh (GAK)	%Inh (GCN2(Kin.Dom.2,S808G))	%Inh (GRK1)
Nc1n[nH]c2nnc(-c3ccccc3)c(-c3ccccc3)c12 [GW554060]	0%	50%	7%	0%	21%	0%	4%	25%	32%	1%	7%	20%	0%	8%	0%	5%	2%	1%	8%	0%
COC(=O)c1c(-c2ccccc2)c2cc(C)ccc2c(=O)n1Cc1ccccc1	0%	0%	0%	0%	0%	0%	0%	0%	0%	0%	2%	0%	13%	0%	0%	0%	0%	0%	0%	0%
COc1ccc(Nc2nccc(N3CCC(NS(=O)(=O)c4ccc(NC(C)=O)cc4)C3)n2)cc1 (stereo not drawn) [GSK1379729]	0%	53%	0%	0%	24%	5%	8%	29%	18%	98.5%	26%	26%	27%	29%	26%	16%	15%	9%	14%	9%
C[C@@H]1CC[C@H](C(=O)NC2CCCCC2)CN1c1cc(-c2ccc3c(N)n[nH]c3c2)nc(N)n1 [GSK2291363]	0%	1%	17%	0%	41%	0%	4%	8%	17%	12%	27%	35%	9%	9%	14%	19%	21%	17%	0%	0%
O=C(Nc1n[nH]c2nc(-c3ccccc3)c(Br)cc12)C1CC1 [SB-708998]	100%	15%	0%	0%	7%	0%	14%	0%	13%	5%	8%	25%	8%	1%	26%	0%	26%	11%	0%	0%
COC(=O)c1c(-c2ccccc2)c2cc(Br)ccc2c(=O)n1Cc1ccc(S(C)(=O)=O)cc1	8%	0%	23%	6%	0%	20%	0%	10%	2%	0%	13%	0%	0%	9%	1%	1%	0%	9%	0%	0%
COc1cc(OC)cc(-c2cc3cnc(N)nc3nc2NC(=O)NC(C)(C)C)c1	2%	29%	0%	0%	0%	0%	97.8%	96.7%	96.3%	54%	0%	38%	0%	0%	73%	0%	1%	0%	3%	13%
Nc1ncnc2c1ncn2-c1cccc2ccccc12 [SKF-97184]	0%	9%	0%	0%	0%	0%	12%	0%	0%	0%	6%	0%	0%	0%	10%	0%	0%	0%	0%	31%
Nc1ncnc2c1ncn2-c1ccc(Cl)cc1 [AH2635]	0%	0%	0%	0%	26%	0%	0%	0%	8%	0%	18%	39%	1%	46%	9%	0%	12%	7%	0%	0%
Cc1nnc(-c2ccc3ncn(-c4ccc(S(C)=O)cc4)c3c2)o1 (stereo not drawn)	3%	6%	18%	1%	5%	20%	1%	14%	9%	12%	18%	8%	0%	8%	0%	0%	8%	2%	19%	11%
Nc1nc(-c2ccccc2F)c(-c2ccnc3ccccc23)s1 [GW560459]	0%	0%	0%	0%	13%	0%	0%	0%	0%	75%	7%	30%	0%	25%	0%	0%	39%	79%	6%	0%
COc1ccc(-c2cc3c(C)nc(N)nc3n([C@H]3CC[C@H](OCCO)CC3)c2=O)cn1	12%	0%	0%	0%	13%	1%	7%	0%	0%	0%	14%	11%	0%	0%	0%	0%	0%	0%	0%	0%
Nc1n[nH]c2ncc(-c3ccccc3)cc12 [SB-517081]	0%	0%	9%	0%	0%	0%	0%	0%	2%	18%	28%	7%	49%	72%	0%	15%	26%	70%	52%	0%
COC(=O)c1c(-c2ccccc2)c2cc(Br)ccc2c(=O)n1Cc1ccc(NC(=O)CCC(=O)O)cc1	13%	0%	20%	0%	0%	9%	0%	0%	0%	0%	8%	0%	0%	6%	9%	8%	0%	0%	0%	0%
COc1cccc(C2=C(Nc3cccc(C(=O)O)c3)C(=O)NC2=O)c1 [SB-390770]	0%	36%	0%	3%	40%	0%	50%	71%	48%	14%	14%	13%	5%	0%	25%	2%	29%	21%	0%	14%
CCn1c(-c2ccoc2)nc2cnccc21 [SB-733887]	0%	0%	0%	0%	20%	0%	0%	0%	0%	20%	10%	9%	65%	0%	10%	0%	47%	0%	0%	0%
O=C1NC(=O)C(c2ccccc2)=C1Nc1cccc(O)c1 [SB-390534]	0%	0%	0%	0%	0%	0%	11%	0%	10%	1%	0%	2%	5%	26%	0%	0%	0%	11%	0%	13%
O=C(NCCNc1ccnc(Nc2ccc(F)cc2)n1)Nc1ccc2c(c1)OCO2 [GSK1379882]	2%	0%	30%	0%	0%	0%	0%	0%	2%	0%	0%	0%	12%	0%	9%	0%	34%	14%	0%	0%
Cl.NS(=O)(=O)c1cccc(Nc2cc(-c3ccc(F)cc3)n[nH]2)c1 [GW824645]	0%	3%	21%	0%	41%	0%	0%	0%	0%	0%	0%	0%	77%	88%	0%	0%	0%	0%	0%	23%
O=C(Nc1ccc2c(c1)OCO2)NC1CCN(c2ccnc(NCc3ccc(F)cc3)n2)CC1 [GSK1379859]	0%	0%	0%	0%	8%	0%	4%	0%	0%	0%	9%	15%	0%	0%	9%	0%	31%	4%	1%	0%
O=C(Nc1n[nH]c2nc(-c3ccccc3)c(Cl)cc12)C1CC1 [SB-734909]	0%	0%	24%	0%	0%	0%	0%	4%	5%	0%	13%	9%	16%	2%	0%	0%	0%	0%	0%	37%

Structure (SMILES)	%Inh (ERK5)	%Inh (ERK8)	%Inh (ERN1)	%Inh (FAK)	%Inh (FER)	%Inh (FES)	%Inh (FGFR1)	%Inh (FGFR2)	%Inh (FGFR3)	%Inh (FGFR4)	%Inh (FGR)	%Inh (FLT1)	%Inh (FLT3-autoinhibited)	%Inh (FLT3)	%Inh (FLT4)	%Inh (FRK)	%Inh (FYN)	%Inh (GAK)	%Inh (GCN2(Kin.Dom.2,S808G))	%Inh (GRK1)
COc1cc2ncn(-c3cc(OCCCc4ccccc4)c(C(N)=O)s3)c2cc1OC [GSK205189]	0%	3%	0%	0%	10%	0%	0%	9%	16%	0%	21%	23%	0%	5%	0%	0%	24%	66%	0%	5%
Cc1ccc(Oc2ccc(Nc3ncnc4cc[nH]c34)cc2C)cn1	5%	0%	21%	8%	15%	23%	10%	0%	4%	11%	29%	92.5%	23%	3%	0%	12%	0%	10%	0%	9%
Cn1c(=O)c(F)c(Nc2ccc(I)cc2F)c2c(=O)n(OC[C@H](O)CO)cnc21	24%	16%	0%	30%	10%	9%	23%	4%	0%	12%	32%	0%	0%	0%	10%	0%	14%	11%	0%	9%
COc1cc2ncn(-c3cc(OCc4ccc(S(C)(=O)=O)cc4)c(C(N)=O)s3)c2cc1OC [GW869979]	0%	12%	6%	2%	0%	0%	0%	5%	4%	0%	0%	0%	14%	4%	15%	0%	0%	7%	0%	10%
Nc1nccc2scc(-c3ccc4c(c3)CCN4C(=O)Cc3ccccc3)c12 [GSK2576924]	10%	0%	15%	0%	16%	0%	0%	0%	27%	7%	22%	22%	3%	0%	21%	0%	33%	0%	0%	4%
COc1cc(Nc2nccc(N3CCC(NC(=O)C(C)c4ccc(Cl)cc4)C3)n2)cc(OC)c1OC (stereo not drawn) [GSK1379757]	0%	0%	0%	0%	2%	18%	0%	45%	2%	0%	26%	40%	0%	25%	7%	0%	0%	0%	0%	0%
CCC(=O)c1c(-c2ccccc2)c2cc(Cl)ccc2c(=O)n1Cc1cc(S(C)(=O)=O)n(CC(F)F)n1	0%	6%	0%	0%	0%	0%	0%	4%	0%	0%	0%	0%	0%	0%	0%	0%	0%	0%	0%	12%
CCC(=O)c1c(-c2ccccc2)c2cc(Cl)ccc2c(=O)n1Cc1ccc(C(=O)O)cc1	0%	0%	0%	0%	0%	5%	0%	0%	0%	0%	0%	0%	4%	0%	0%	0%	0%	0%	12%	0%
COc1ccc(-n2cnc3c(N)ncnc32)cc1 [SKF-97236]	0%	40%	0%	13%	13%	0%	27%	0%	0%	18%	0%	24%	34%	83%	22%	0%	25%	27%	0%	0%
COc1ccc(-c2coc3ccc(-c4nnc(SCc5cccc(C#N)c5)o4)cc23)cc1	0%	14%	11%	0%	10%	7%	11%	13%	17%	17%	0%	0%	10%	13%	0%	0%	5%	12%	0%	9%
Cc1cc(Nc2nc(-c3cccc(C)n3)nc3ccccc23)ccn1 [GW872411]	3%	13%	0%	0%	0%	0%	12%	0%	0%	0%	0%	0%	0%	7%	0%	0%	0%	0%	0%	13%
CN1C(=O)C(Nc2cc(Cl)c(O)c(Cl)c2)=C(c2ccc(Cl)cc2)C1=O [SB-404321]	0%	0%	0%	0%	0%	0%	0%	0%	9%	0%	0%	0%	0%	0%	0%	0%	0%	0%	6%	0%
COc1cc(Nc2ccnc3ccc(C(F)(F)F)cc23)cc(OC)c1OC [GW577382]	0%	0%	0%	0%	21%	2%	16%	25%	3%	11%	30%	9%	0%	0%	3%	19%	30%	86%	9%	17%
Cc1ccccc1COc1cc(-n2cnc3cc(Cl)ccc32)sc1C(N)=O [GW813349]	0%	9%	0%	5%	0%	2%	12%	3%	0%	0%	9%	5%	3%	8%	10%	0%	0%	1%	0%	13%
CCS(=O)(=O)c1ccc(OC)c(Nc2ncc(-c3ccc(F)cc3)o2)c1.Cl [GW591947]	0%	0%	8%	0%	29%	0%	3%	0%	0%	12%	0%	26%	0%	0%	6%	0%	9%	0%	16%	0%
CC(C)(C)c1ccc(C(=O)Nc2cn3cc(-c4ccccc4)ccc3n2)cc1	0%	20%	26%	0%	0%	0%	0%	1%	7%	0%	0%	0%	0%	35%	0%	10%	0%	0%	8%	25%
COc1cc2ncn(-c3cc(OCc4ccncc4)c(C(N)=O)s3)c2cc1OC [GSK336313]	0%	0%	23%	0%	24%	0%	0%	0%	7%	2%	28%	19%	0%	0%	17%	0%	35%	17%	0%	0%
Nc1nc(N)c2nc(-c3ccccc3)[nH]c2n1 [SKF-12778]	0%	41%	11%	6%	14%	0%	16%	32%	21%	12%	30%	18%	7%	8%	22%	8%	0%	30%	23%	5%
CCCNC(=O)Nc1ccc(Oc2ncnc3ccn(C)c23)cc1	3%	0%	35%	3%	0%	0%	8%	0%	0%	0%	0%	0%	2%	45%	10%	0%	1%	3%	10%	24%
CCC(=O)c1c(-c2ccccc2)c2cc(Cl)ccc2c(=O)n1Cc1cc(C(=O)NC2CC2)n(C)n1	4%	0%	12%	0%	0%	22%	4%	2%	0%	0%	20%	0%	0%	0%	1%	8%	0%	1%	0%	0%
CCS(=O)c1ccc(-c2coc3ccc(-c4nnc(C)o4)cc23)cc1 (stereo not drawn)	0%	0%	16%	0%	11%	7%	9%	10%	7%	0%	0%	0%	0%	0%	0%	5%	0%	0%	0%	5%
